In PubChem BioAssay (EPA / NIEHS):
A structure can be active in one record and inactive in another. Activity calls are given as the source filed them. How the source made its calls: active means hit-call score of the fitted dose curve at least 0.9, where 1 is the maximum; inactive means score below 0.9.

Test: BSK_CASM3C_SRB: Viability Assessment in the BioMAP Diversity Plus: CASM3C Assay (AID 2283050);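 further: total protein by SRB staining as cytotoxicity measure in parallel cultures; cells exposed to compound for 24 h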
Conditions: primary human coronary artery smooth muscle cells

Structure (SMILES)	outcome	AC50
O=C(O)C(F)(F)C(F)(F)C(F)(F)C(F)(F)C(F)(F)C(F)(F)C(F)(F)F	inactive	
CNC(=O)/C=C(\C)OP(=O)(OC)OC	inactive	
CC1(c2ccc(Oc3ccccc3)cc2)OC(=O)N(Nc2ccccc2)C1=O (configuration not stated)	inactive	
O=C(Nc1ccccc1)Nc1cnns1	inactive	
COP(=S)(OC)Oc1ccc([N+](=O)[O-])cc1	inactive	
CNC(=O)Oc1cccc(N=CN(C)C)c1	inactive	
CCCN(CCOc1c(Cl)cc(Cl)cc1Cl)C(=O)n1ccnc1	inactive	
COC(=O)c1ccccc1S(=O)(=O)NC(=O)Nc1nc(C)nc(OC)n1	inactive	
Cc1cc(C)nc(NC(=O)NS(=O)(=O)c2ccccc2C(=O)OC2COC2)n1	inactive	
CCC(C)(C)C(=O)OC1=C(c2ccc(Cl)cc2Cl)C(=O)OC12CCCCC2		28.7 µM (active)
CNC(=O)Oc1ccccc1OC(C)C	inactive	
Clc1ccccc1-c1nnc(-c2ccccc2Cl)nn1	inactive	
O=C1c2ccccc2C(=O)N1SC(Cl)(Cl)Cl		29 µM (active)
Cc1[nH]c(=O)n(C(C)(C)C)c(=O)c1Cl	inactive	
C[C@H]1[C@H](c2ccc(Cl)cc2)SC(=O)N1C(=O)NC1CCCCC1	inactive	
COC(=O)c1ccccc1S(=O)(=O)NC(=O)N(C)c1nc(C)nc(OC)n1	inactive	
CCc1ccc(C(=O)NN(C(=O)c2cc(C)cc(C)c2)C(C)(C)C)cc1	inactive	
CC[C@H](C)[C@H]1O[C@]2(C=C[C@@H]1C)C[C@@H]1C[C@@H](C/C=C(\C)[C@@H](O[C@H]3C[C@H](OC)[C@@H](O[C@H]4C[C@H](OC)[C@@H](O)[C@H](C)O4)[C@H](C)O3)[C@@H](C)/C=C/C=C3\CO[C@@H]4[C@H](O)C(C)=C[C@@H](C(=O)O1)[C@]34O)O2 (tested in a mixture with another compound)		15 µM (active)
O=S(=O)(O)C(F)(F)C(F)(F)C(F)(F)C(F)(F)C(F)(F)C(F)(F)C(F)(F)C(F)(F)F	inactive	
Oc1ccc(Cl)cc1Cc1ccccc1		32.4 µM (active) [middle of 7 runs]
COP(=S)(OC)Oc1ccc(SC)c(C)c1	inactive	
COC(=O)c1ccccc1CS(=O)(=O)NC(=O)Nc1nc(OC)cc(OC)n1	inactive	
Oc1cc(Cl)ccc1Oc1ccc(Cl)cc1Cl		33.1 µM (active) [middle of 4 runs]
OCCOc1ccccc1	inactive	
ClC1C(Cl)C(Cl)C(Cl)C(Cl)C1Cl (configuration not stated)	inactive	35.2 µM (active)
CC(C)N(C(=O)COc1nnc(C(F)(F)F)s1)c1ccc(F)cc1	inactive	
